Common to all, as to assay: PBM; 200 nM protein, PBS
Details in all cases: dsDNA, one strand shown

Test [1] concerns the target ALX3 (Homo sapiens, UniProt O95076 139-225, N203Q).
Test [2] deals with ALX3 (Homo sapiens, UniProt O95076 139-225).
The target of test [3] is ALX3 (Homo sapiens, UniProt O95076 139-225, L168Q).
The target of test [4] is ALX3 (Homo sapiens, UniProt O95076 139-225, L168V).
In test [5] the target is ALX3 (Homo sapiens, UniProt O95076 139-225, N203S).
The target in test [6] is T1, PAX4 (Homo sapiens, UniProt O43316 9-242, F177V).
T1 sequence: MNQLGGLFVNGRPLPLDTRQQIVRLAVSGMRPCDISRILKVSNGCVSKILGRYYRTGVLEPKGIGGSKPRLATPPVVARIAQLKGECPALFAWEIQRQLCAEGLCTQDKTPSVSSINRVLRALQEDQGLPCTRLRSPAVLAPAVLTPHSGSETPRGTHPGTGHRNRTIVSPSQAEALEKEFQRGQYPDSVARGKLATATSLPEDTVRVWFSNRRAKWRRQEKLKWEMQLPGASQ

For test [7], the target named is T2, PAX4 (Homo sapiens, UniProt O43316 9-242, F177Y).
T2 sequence: T1 sequence with V169Y

Test [8] has as its target HOXD13 (Homo sapiens, UniProt P35453 263-343, T313R).
Test [9] addresses HOXD13 (Homo sapiens, UniProt P35453 263-343).
For test [10], the target named is HOXD13 (Homo sapiens, UniProt P35453 263-343, T313A).
Chain of HOXD13 (Homo sapiens, UniProt P35453 263-343, T313A) (P35453 263-343 T313A): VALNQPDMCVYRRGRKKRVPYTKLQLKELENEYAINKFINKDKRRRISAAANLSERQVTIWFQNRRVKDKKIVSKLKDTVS
The target in the next test is HOXC9 (Homo sapiens, UniProt P31274 178-260, R222W).
Chain of HOXC9 (P31274 178-260 R222W): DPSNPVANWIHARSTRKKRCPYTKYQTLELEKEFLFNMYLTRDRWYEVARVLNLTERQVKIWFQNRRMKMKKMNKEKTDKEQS
Test [11] deals with VAX1 (Homo sapiens, UniProt Q5SQQ9 86-172).
Chain of VAX1 (Homo sapiens, UniProt Q5SQQ9 86-172) (Q5SQQ9 86-172): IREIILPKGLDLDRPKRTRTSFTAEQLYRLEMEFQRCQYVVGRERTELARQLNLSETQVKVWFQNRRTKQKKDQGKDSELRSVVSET
In test [12] the target is VAX1 (Homo sapiens, UniProt Q5SQQ9 86-172, T142I).
Chain of VAX1 (Homo sapiens, UniProt Q5SQQ9 86-172, T142I) (Q5SQQ9 86-172 T142I): as the sequence (Q5SQQ9 86-172) above, with T57I counted along it
Test [13] has as its target VAX1 (Homo sapiens, UniProt Q5SQQ9 86-172, K157R).

Changes are numbered by the printed parent chain.

Chain of ALX3 (Homo sapiens, UniProt O95076 139-225, L168V) (O95076 139-225 L168V): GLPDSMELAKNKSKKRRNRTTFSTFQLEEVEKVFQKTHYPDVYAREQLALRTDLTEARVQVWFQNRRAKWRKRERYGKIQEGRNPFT
Chain of ALX3 (Homo sapiens, UniProt O95076 139-225, L168Q) (O95076 139-225 L168Q): as the sequence (O95076 139-225 L168V) above, with V30Q counted along it
Chain of ALX3 (Homo sapiens, UniProt O95076 139-225) (O95076 139-225): as the sequence (O95076 139-225 L168V) above, with V30L counted along it
Chain of ALX3 (Homo sapiens, UniProt O95076 139-225, N203S) (O95076 139-225 N203S): as the sequence (O95076 139-225 L168V) above, with V30L, N65S counted along it
Chain of ALX3 (Homo sapiens, UniProt O95076 139-225, N203Q) (O95076 139-225 N203Q): as the sequence (O95076 139-225 L168V) above, with V30L, N65Q counted along it
Chain of HOXD13 (Homo sapiens, UniProt P35453 263-343) (P35453 263-343): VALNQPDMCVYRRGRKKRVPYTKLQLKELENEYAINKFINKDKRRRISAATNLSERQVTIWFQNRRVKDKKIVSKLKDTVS
Chain of VAX1 (Homo sapiens, UniProt Q5SQQ9 86-172, K157R) (Q5SQQ9 86-172 K157R): as the sequence (Q5SQQ9 86-172) above, with K72R counted along it
Chain of HOXD13 (Homo sapiens, UniProt P35453 263-343, T313R) (P35453 263-343 T313R): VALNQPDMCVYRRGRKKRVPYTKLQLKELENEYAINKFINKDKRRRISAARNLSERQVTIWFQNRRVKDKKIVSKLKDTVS

With CGCTCCCC, the binding signal was 7.64 upbm affinity estimate (log intensity, higher = more binding, comparable within an allelic series) with ALX3 [1]; 7.58 upbm affinity estimate (log intensity, higher = more binding, comparable within an allelic series) with ALX3 [2]; 7.75 upbm affinity estimate (log intensity, higher = more binding, comparable within an allelic series) with ALX3 [3]; 7.7 upbm affinity estimate (log intensity, higher = more binding, comparable within an allelic series) in the test with ALX3 [4]; 7.67 upbm affinity estimate (log intensity, higher = more binding, comparable within an allelic series) with ALX3 [5].
As to GGATGGCC, the binding signal is 7.66 upbm affinity estimate (log intensity, higher = more binding, comparable within an allelic series) in the test with ALX3 [1]; 7.74 upbm affinity estimate (log intensity, higher = more binding, comparable within an allelic series) with ALX3 [2]; 7.73 upbm affinity estimate (log intensity, higher = more binding, comparable within an allelic series) with ALX3 [3]; 7.67 upbm affinity estimate (log intensity, higher = more binding, comparable within an allelic series) in the test with ALX3 [4]; 7.67 upbm affinity estimate (log intensity, higher = more binding, comparable within an allelic series) with ALX3 [5].
For CTTAATTC, the binding signal with ALX3 [1] was 8.32 upbm affinity estimate (log intensity, higher = more binding, comparable within an allelic series); in the test with ALX3 [2], 11.7 upbm affinity estimate (log intensity, higher = more binding, comparable within an allelic series); with ALX3 [3], 9.59 upbm affinity estimate (log intensity, higher = more binding, comparable within an allelic series); with ALX3 [4], 9.14 upbm affinity estimate (log intensity, higher = more binding, comparable within an allelic series); with ALX3 [5] it was 8.4 upbm affinity estimate (log intensity, higher = more binding, comparable within an allelic series).
Regarding ACCCGGGT, the binding signal with ALX3 [1] was 7.83 upbm affinity estimate (log intensity, higher = more binding, comparable within an allelic series); with ALX3 [2], 8.06 upbm affinity estimate (log intensity, higher = more binding, comparable within an allelic series); with ALX3 [3], 8.02 upbm affinity estimate (log intensity, higher = more binding, comparable within an allelic series); with ALX3 [4] it was 7.92 upbm affinity estimate (log intensity, higher = more binding, comparable within an allelic series); in the test with ALX3 [5], 7.9 upbm affinity estimate (log intensity, higher = more binding, comparable within an allelic series).
For ACCGGTTA, the binding signal is 8.13 upbm affinity estimate (log intensity, higher = more binding, comparable within an allelic series) with ALX3 [1]; 9.46 upbm affinity estimate (log intensity, higher = more binding, comparable within an allelic series) with ALX3 [2]; 8.24 upbm affinity estimate (log intensity, higher = more binding, comparable within an allelic series) with ALX3 [3]; 8.11 upbm affinity estimate (log intensity, higher = more binding, comparable within an allelic series) with ALX3 [4]; 8.2 upbm affinity estimate (log intensity, higher = more binding, comparable within an allelic series) with ALX3 [5].
For AATATTAT, the binding signal was 8.61 upbm affinity estimate (log intensity, higher = more binding, comparable within an allelic series) with ALX3 [1]; 10.7 upbm affinity estimate (log intensity, higher = more binding, comparable within an allelic series) in the test with PAX4 [6]; 8.71 upbm affinity estimate (log intensity, higher = more binding, comparable within an allelic series) with ALX3 [5].
On to ACCGCGGT, for which the binding signal was 7.85 upbm affinity estimate (log intensity, higher = more binding, comparable within an allelic series) with ALX3 [1]; 8.03 upbm affinity estimate (log intensity, higher = more binding, comparable within an allelic series) with ALX3 [2]; 7.86 upbm affinity estimate (log intensity, higher = more binding, comparable within an allelic series) with ALX3 [3]; 7.92 upbm affinity estimate (log intensity, higher = more binding, comparable within an allelic series) with ALX3 [4]; 7.86 upbm affinity estimate (log intensity, higher = more binding, comparable within an allelic series) with ALX3 [5].
For CAGTCGCA, the binding signal with ALX3 [1] was 7.8 upbm affinity estimate (log intensity, higher = more binding, comparable within an allelic series); with ALX3 [2], 7.85 upbm affinity estimate (log intensity, higher = more binding, comparable within an allelic series); with ALX3 [3] it was 7.89 upbm affinity estimate (log intensity, higher = more binding, comparable within an allelic series); in the test with ALX3 [4], 7.88 upbm affinity estimate (log intensity, higher = more binding, comparable within an allelic series); with ALX3 [5] it was 7.8 upbm affinity estimate (log intensity, higher = more binding, comparable within an allelic series).
Consider AGCGGGAC, for which the binding signal in the test with ALX3 [1] is 7.69 upbm affinity estimate (log intensity, higher = more binding, comparable within an allelic series); with ALX3 [2], 7.54 upbm affinity estimate (log intensity, higher = more binding, comparable within an allelic series); with ALX3 [3], 7.62 upbm affinity estimate (log intensity, higher = more binding, comparable within an allelic series); with ALX3 [4], 7.69 upbm affinity estimate (log intensity, higher = more binding, comparable within an allelic series); with ALX3 [5] it was 7.73 upbm affinity estimate (log intensity, higher = more binding, comparable within an allelic series).
As to CTCCAGCC, the binding signal with ALX3 [1] was 7.6 upbm affinity estimate (log intensity, higher = more binding, comparable within an allelic series); in the test with ALX3 [2] it was 7.5 upbm affinity estimate (log intensity, higher = more binding, comparable within an allelic series); with ALX3 [3] it was 7.62 upbm affinity estimate (log intensity, higher = more binding, comparable within an allelic series); with ALX3 [4], 7.62 upbm affinity estimate (log intensity, higher = more binding, comparable within an allelic series); in the test with ALX3 [5], 7.57 upbm affinity estimate (log intensity, higher = more binding, comparable within an allelic series).
In the case of ATAATATA, the binding signal with ALX3 [1] was 8.66 upbm affinity estimate (log intensity, higher = more binding, comparable within an allelic series); with PAX4 [6] it was 10.7 upbm affinity estimate (log intensity, higher = more binding, comparable within an allelic series); with ALX3 [5] it was 8.76 upbm affinity estimate (log intensity, higher = more binding, comparable within an allelic series).
In the case of TATACATA, the binding signal was 8.57 upbm affinity estimate (log intensity, higher = more binding, comparable within an allelic series) with ALX3 [1]; 10.7 upbm affinity estimate (log intensity, higher = more binding, comparable within an allelic series) with PAX4 [6]; 10.7 upbm affinity estimate (log intensity, higher = more binding, comparable within an allelic series) with PAX4 [7].
With ACCAGCGG, the binding signal was 7.79 upbm affinity estimate (log intensity, higher = more binding, comparable within an allelic series) with ALX3 [1]; 7.56 upbm affinity estimate (log intensity, higher = more binding, comparable within an allelic series) with ALX3 [2]; 7.79 upbm affinity estimate (log intensity, higher = more binding, comparable within an allelic series) with ALX3 [3]; 7.78 upbm affinity estimate (log intensity, higher = more binding, comparable within an allelic series) with ALX3 [4]; 7.78 upbm affinity estimate (log intensity, higher = more binding, comparable within an allelic series) with ALX3 [5].
Take AGGGGGGC: the binding signal with ALX3 [1] is 7.49 upbm affinity estimate (log intensity, higher = more binding, comparable within an allelic series); with ALX3 [2], 7.66 upbm affinity estimate (log intensity, higher = more binding, comparable within an allelic series); with ALX3 [3], 7.62 upbm affinity estimate (log intensity, higher = more binding, comparable within an allelic series); with ALX3 [4], 7.47 upbm affinity estimate (log intensity, higher = more binding, comparable within an allelic series); with ALX3 [5] it was 7.44 upbm affinity estimate (log intensity, higher = more binding, comparable within an allelic series).
As for AGGCACGC, the binding signal with ALX3 [1] was 7.63 upbm affinity estimate (log intensity, higher = more binding, comparable within an allelic series); with ALX3 [2], 7.78 upbm affinity estimate (log intensity, higher = more binding, comparable within an allelic series); with ALX3 [3], 7.71 upbm affinity estimate (log intensity, higher = more binding, comparable within an allelic series); with ALX3 [4], 7.61 upbm affinity estimate (log intensity, higher = more binding, comparable within an allelic series); with ALX3 [5], 7.64 upbm affinity estimate (log intensity, higher = more binding, comparable within an allelic series).
Take CCCGAGAG: the binding signal with ALX3 [1] was 7.84 upbm affinity estimate (log intensity, higher = more binding, comparable within an allelic series); with ALX3 [2] it was 7.81 upbm affinity estimate (log intensity, higher = more binding, comparable within an allelic series); with ALX3 [3], 7.74 upbm affinity estimate (log intensity, higher = more binding, comparable within an allelic series); in the test with ALX3 [4], 7.83 upbm affinity estimate (log intensity, higher = more binding, comparable within an allelic series); with ALX3 [5], 7.85 upbm affinity estimate (log intensity, higher = more binding, comparable within an allelic series).
Turning to TATTAAAA, the binding signal with ALX3 [1] was 8.56 upbm affinity estimate (log intensity, higher = more binding, comparable within an allelic series); with HOXD13 [8], 10.8 upbm affinity estimate (log intensity, higher = more binding, comparable within an allelic series); with HOXD13 [9] it was 11.8 upbm affinity estimate (log intensity, higher = more binding, comparable within an allelic series); with HOXD13 [10] it was 11.8 upbm affinity estimate (log intensity, higher = more binding, comparable within an allelic series); with HOXC9, 11.1 upbm affinity estimate (log intensity, higher = more binding, comparable within an allelic series).
Consider GCTCTGCC, for which the binding signal with ALX3 [1] is 7.7 upbm affinity estimate (log intensity, higher = more binding, comparable within an allelic series); with ALX3 [2] it was 7.55 upbm affinity estimate (log intensity, higher = more binding, comparable within an allelic series); in the test with VAX1 [11] it was 7.01 upbm affinity estimate (log intensity, higher = more binding, comparable within an allelic series); in the test with ALX3 [3], 7.72 upbm affinity estimate (log intensity, higher = more binding, comparable within an allelic series); with ALX3 [4], 7.75 upbm affinity estimate (log intensity, higher = more binding, comparable within an allelic series); in the test with VAX1 [12] it was 7.19 upbm affinity estimate (log intensity, higher = more binding, comparable within an allelic series). Besides, the binding signal in the test with ALX3 [5] was 7.71 upbm affinity estimate (log intensity, higher = more binding, comparable within an allelic series); with VAX1 [13], 7.08 upbm affinity estimate (log intensity, higher = more binding, comparable within an allelic series).

The values are drawn from paper PMC11006913.
